Experiment [1] is described as follows: qHTS assay to identify small molecule agonists of the vitamin D receptor (VDR) signaling pathway - cell viability counter screen (AID 743224). Further: nearly all actives have a fitted effect of over 50% in size. Further: potency means the concentration at half of the fitted maximal effect. The method in brief:
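Compounds were pin-transferred onto VDR-bla cells plated 4 h earlier; following 16 h incubation at 37C, cell viability was quantified by CellTiter-Glo luminescence after 30 min at room temperature.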
(In general: In qHTS, concentration-response curves come from the screen itself.)

Experiment [2] can be described thus: qHTS assay to identify small molecule agonists of the NFkB signaling pathway (AID 1159509; active means well fitted curve in the direction sought with a large enough effect in the signal ratio in the repeat runs, not every such curve was filed as active; the % refers to the signal ratio; further: series mostly up to about 61 µM; on the % scale 0 is the no-effect control and ±100 the full control effect). An outline of the steps:
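Agonist activity was read as beta-lactamase-driven FRET change (460 and 530 nm emission, 405 nm excitation) following 1.5 hr substrate loading at room temperature. Beforehand, ME-180 NFkB-bla reporter cells were treated with compounds for 5 hr at 37 C.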

A short description of experiment [3]: qHTS assay to identify small molecule agonists of the NFkB signaling pathway - cell viability counter screen (AID 1159515; calls by dose curve; further: series mostly up to about 61 µM; on the % scale 0 is the no-effect control and ±100 the full control effect; nearly all actives have a fitted effect of over 55% in size). The method in brief:
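Parallel cytotoxicity counter screen in ME-180 cells carrying an NFkB-response-element beta-lactamase reporter, 2,000 cells/well. Compound exposure lasted 5 hr at 37 C, 5% CO2. Cell viability was quantified by CellTiter-Glo luminescence.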

The nature of experiment [4]: qHTS assay to identify small molecule agonists of the endoplasmic reticulum stress response signaling pathway - cell viability counter screen (AID 1159517; calls by dose curve; further: nearly all actives have a fitted effect of over 50% in size; further: potency means the concentration at half of the fitted maximal effect). The method in brief: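 In parallel with the ESRE reporter read, cytotoxicity was scored by CellTiter-Glo luminescence (30 min, room temperature) on HeLa ESRE-bla cells dosed for 5 hr.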
For experiment [5], the target named is Nuclear receptor ROR-gamma (Homo sapiens) (UniProt P51449). The experiment is described as follows: qHTS assay to identify small molecule antagonists of the retinoid-related orphan receptor gamma (ROR-gamma) signaling pathway (AID 1159521; further: nearly all actives have a fitted effect of over 50% in size; further: potency means the concentration at half of the fitted maximal effect). The method in brief: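 Luminescence readout (ONE-Glo, 30 min RT) after 16 h doxycycline induction; loss of signal scored as antagonism. CHO cells with TET-inducible RORγ and RORE-LUC reporter; compounds added 2 h before 1 uM final doxycycline.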

A short description of experiment [6]: qHTS assay to identify small molecule agonists of the AP-1 signaling pathway - cell viability counter screen (AID 1159525; calls by dose curve; further: nearly all actives have a fitted effect of over 55% in size). An outline of the steps:
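Same-well cytotoxicity counter screen of the Tox21 10K library in ME-180 cells. The readout is ATP-dependent luminescence after 5 h compound treatment. Data are normalised to DMSO and tetra n-octyl ammonium bromide controls.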

The nature of experiment [7]: qHTS assay to identify small molecule agonists of the AP-1 signaling pathway (AID 1159526; calls by dose curve; further: on the % scale 0 is the no-effect control and ±100 the full control effect).
The target of experiment [8] is Retinoic acid receptor RXR-alpha (Homo sapiens) (UniProt P19793). The experiment is described as follows: qHTS assay to identify small molecule agonists of the RXR signaling pathway (AID 1159527; calls by dose curve; further: on the % scale 0 is the no-effect control and ±100 the full control effect; nearly all actives have a fitted effect of over 35% in size). An outline of the steps: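 Agonist mode; 9-cis retinoic acid positive control. HEK 293T UAS-bla reporter cells, 2% charcoal-stripped FBS, 16 hr compound exposure at 37 C/5% CO2. LiveBLAzer B/G FRET substrate 2 hr RT; ex 405, em 460/530 nm.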

A short description of experiment [9]: qHTS assay to identify small molecule agonists of the RXR signaling pathway - cell viability counter screen (AID 1159529). Further: series mostly up to about 77 µM; on the % scale 0 is the no-effect control and ±100 the full control effect; nearly all actives have a fitted effect of over 50% in size. The method in brief: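 Luminescence from CellTiter-Glo (30 min, RT) measured viability in the same wells as the beta-lactamase reporter readout. Cells: GeneBLAzer RXR-alpha HEK 293T, 2% charcoal-stripped FBS. Compound exposure 16 hr, 37 C.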

A short description of experiment [10]: qHTS assay to identify small molecule antagonists of the retinoid acid receptor (RAR) signaling pathway - cell viability counter screen (AID 1159551). Further: nearly all actives have a fitted effect of over 35% in size. Further: potency means the concentration at half of the fitted maximal effect. The method in brief: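 ATP-based viability, C3RL4 cells, 6 h at 37 C with 1 uM final retinol co-added after compound; luminescence read 30 min post CellTiter-Glo, RT.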
A short description of experiment [11]: qHTS assay to identify small molecule antagonists of the retinoic acid receptor (RAR) signaling pathway (AID 1159552). The method in brief: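 Luminescence from a RARE luciferase reporter in C3RL4 cells served as read-out. Cells received compounds together with 1 uM final retinol and incubated 6 hr at 37 C before detection reagent was added for 30 min at room temperature.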

Experiment [12] can be described thus: qHTS assay to identify small molecule agonists of the retinoic acid receptor (RAR) signaling pathway (AID 1159553). Further: potency means the concentration at half of the fitted maximal effect. An outline of the steps: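 Quantitative high-throughput format: the Tox21 10K library was tested on C3RL4 RARE-luciferase cells for 6 hr at 37 C and 5% CO2, with luminescence measured after a 30 min room-temperature reagent step.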
Experiment [13] can be described thus: qHTS assay to identify small molecule antagonists of the retinoid-related orphan receptor gamma (ROR-gamma) signaling pathway - cell viability counter screen (AID 1159520). Further: nearly all actives have a fitted effect of over 50% in size. Further: potency means the concentration at half of the fitted maximal effect. The method in brief: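 Tet-on ROR gamma CHO cells were given compounds for 2 hr, then doxycycline hyclate at 1 uM final, and incubated 16 hr at 37 C. Viability was measured as ATP content by CellTiter-Glo luminescence.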

Experiment [14] is described as follows: qHTS assay to identify small molecule antagonists of the vitamin D receptor (VDR) signaling pathway - cell viability counter screen (AID 743225). An outline of the steps: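 Viability counter screen run in the same wells as the beta-lactamase reporter assay: HEK 293T VDR-UAS-bla cells, 16 h compound exposure at 37C with 3 nM (final) 1-alpha,25-dihydroxyvitamin D3. CellTiter-Glo luminescence, 30 min, room temperature.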

Experiment [15] can be described thus: qHTS assay to identify small molecule agonists of the endoplasmic reticulum stress response signaling pathway (AID 1159516; active means well fitted activation curve with a large enough effect in the signal ratio in the repeat runs, not every such curve was filed as active; the % refers to the signal ratio; further: on the % scale 0 is the no-effect control and ±100 the full control effect). The method in brief: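 Using a HeLa line with an ESRE-driven beta-lactamase gene, agonist activity was measured by FRET substrate fluorescence (460 and 530 nm emission) after cells were treated with compounds for 5 hr at 37 C and 5% CO2.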

Experiment [16] is described as follows: qHTS assay to identify small molecule antagonists of the estrogen related receptor (ERR) signaling pathway - cell viability counter screen (AID 1224818).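 Further: series mostly up to about 46 µM; viability measured after 17.5 h of compound exposure; on the % scale 0 is the no-effect control and ±100 the full control effect.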 The method in brief:
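Quantitative high-throughput viability counter screen in ERR cells. Compounds (DMSO) incubated 17.5 h at 37 C; read-out was CellTiter-Fluor fluorescence.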

The nature of experiment [17]: qHTS assay to identify small molecule antagonists of the estrogen related receptor (ERR) signaling pathway (AID 1224819). An outline of the steps:
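ERR reporter cell line (NTP) plated at 2,000 cells/well, settled 6 h at 37C/5% CO2, then exposed to LOPAC compounds for 18 h at 37C. One-Glo luciferase luminescence read after 30 min at room temperature.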

Experiment [18] can be described thus: qHTS assay to identify small molecule agonists of the estrogen related receptor (ERR) signaling pathway (AID 1224820). Further: on the % scale 0 is the no-effect control and ±100 the full control effect. The method in brief:
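After 6 h plating (2,000 cells/well) and 18 h compound treatment at 37 C, ERR cells were lysed with One-Glo and luminescence read after 30 min at room temperature.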

Experiment [19] deals with estrogen-related receptor alpha (ERRalpha) with PGC-1alpha coactivator, human. The experiment is described as follows: qHTS assay to identify small molecule antagonists of the estrogen related receptor signaling pathway with the pleiotropic PPARgamma coactivator (PGC) (AID 1224821; calls by dose curve). An outline of the steps: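 Luminescence from One-Glo luciferase reagent (30 min, room temperature) measured after 18 h compound treatment at 37 °C. Cells carry the PGC/ERR reporter and were seeded 6 h prior to dosing.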

The nature of experiment [20]: qHTS assay to identify small molecule antagonists of the estrogen related receptor signaling pathway with the pleiotropic PPARgamma coactivator (PGC) cell viability counter screen (AID 1224822). The method in brief: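 Cytotoxicity in the PGC/ERR cell line is assessed with CellTiter-Fluor, read as fluorescence intensity 30 min after reagent addition, following 17.5 h compound treatment at 37 C.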

Where “and” joins values, the source holds several entries; their conditions need not be identical. Equal values may be shown once. Results filed as inconclusive are left out. The source holds several records for some structures; these can differ, active in one and inactive in another. Calls of active or inactive are those of the source. Unless noted, the call rests on the fitted dose curve; in most records, active means well fitted curve in the direction sought with a large enough effect in the repeat runs; inconclusive means weak or mixed curves; inactive means no such curve, though single readings can be large; an effect the other way counts as inactive or inconclusive.

Chain of Retinoic acid receptor RXR-alpha (Homo sapiens) (P19793 whole entry, looked up): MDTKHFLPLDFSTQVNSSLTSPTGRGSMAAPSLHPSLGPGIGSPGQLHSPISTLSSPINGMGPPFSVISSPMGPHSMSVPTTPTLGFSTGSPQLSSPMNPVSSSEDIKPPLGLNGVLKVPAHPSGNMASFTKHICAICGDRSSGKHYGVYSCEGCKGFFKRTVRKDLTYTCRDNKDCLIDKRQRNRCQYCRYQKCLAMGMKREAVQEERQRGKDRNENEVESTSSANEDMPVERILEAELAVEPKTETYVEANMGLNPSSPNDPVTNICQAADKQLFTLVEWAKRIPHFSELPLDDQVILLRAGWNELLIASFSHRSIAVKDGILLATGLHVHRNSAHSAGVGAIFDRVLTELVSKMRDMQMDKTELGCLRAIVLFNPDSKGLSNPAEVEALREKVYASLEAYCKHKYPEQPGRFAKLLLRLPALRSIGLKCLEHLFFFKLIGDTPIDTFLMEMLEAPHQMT

`O=C=Nc1ccc(Cc2ccc(N=C=O)cc2)cc1`: the Potency entry in [1], in experiment [3], in [4], in [5], in [6] and in experiment [8] was “inactive” each time. In addition, the Potency entry in experiment [9], in experiment [10], in experiment [11] and in experiment [12] was “inactive” in each case. Also, the call in experiment [2] and in experiment [7] was inactive.

As for `O=C(Nc1ccc([N+](=O)[O-])cc1Cl)c1cc(Cl)ccc1O`, the Potency in [1] is 549 nM (active) and 651 nM (active); in experiment [13], 1.54 µM (active) and 920 nM (active); in [12], 43.3 nM (active) and 82 nM (active). Moreover, the molecule was called inactive in experiment [2]. The Potency entry in experiment [3], in experiment [5] and in experiment [11] was “inactive” throughout. The viability change, negative = cytotoxic in [6] was 2.04% [at 15.8 µM] (inactive). For the same molecule, the activation in [7] was 4.2% [at 15.8 µM] (inactive).

Turning to `CC1=CCC(C(C)(C)O)CC1` (centres undefined), the Potency entry in experiment [1], in experiment [14], in experiment [3], in [15], in experiment [4] and in [6] was “inactive” in each case. For the same molecule, the Potency entry in experiment [8], in [9] and in experiment [10] was “inactive” throughout. Moreover, the call in experiment [2] and in [7] was inactive.

On to `COc1ccccc1/C=C/C=O`, for which the Potency entry in experiment [1], in experiment [14], in experiment [3], in [15], in experiment [4] and in [5] was “inactive” each time. The Potency result in experiment [6], in experiment [8], in experiment [9] and in experiment [10] was “inactive” throughout. Besides, the result in experiment [2] and in [7] was inactive.

Turning to `CCCCOCCOCCOCCO`, the Potency result in experiment [1], in experiment [3], in [15], in experiment [13], in experiment [5] and in experiment [6] was “inactive” throughout. The Potency result in experiment [8], in experiment [9], in experiment [10] and in experiment [11] was “inactive” throughout. Moreover, the molecule was called inactive in experiment [2] and in [7].

On to `C[C@]12CC[C@H]3[C@@H](CCC4=CC(=O)CC[C@@]43C)[C@@H]1CC[C@@H]2C(=O)CO`, for which the Potency entry in experiment [1], in [3], in experiment [15], in experiment [4], in [6] and in experiment [9] was “inactive” in each case. Further, the Potency entry in experiment [10] was “inactive”. In addition, the molecule was classed as inactive in experiment [2] and in experiment [7]. Moreover, the Potency in experiment [5] was 27.3 µM (active).

For the molecule `c1ccc(Nc2ccccc2)cc1`, the Potency entry in experiment [1], in experiment [14], in experiment [3], in experiment [15], in experiment [4] and in experiment [6] was “inactive” throughout. Further, the Potency result in experiment [8], in experiment [9], in experiment [10], in experiment [11] and in [12] was “inactive” each time. Further, the outcome in experiment [2] was inactive. Also, the Potency in experiment [5] is 13.7 µM (active) and inactive.

Consider `CC(=O)Oc1ccccc1C(=O)Nc1ncc([N+](=O)[O-])s1`, for which the Potency is 12.6 µM (active) in experiment [1]; 889 nM (active) and inactive in experiment [4]; 140 nM (active) and 188 nM (active) in experiment [12]. In addition, the outcome in [2] and in experiment [7] was inactive. Moreover, the Potency entry in [3], in experiment [5], in [6], in experiment [9] and in experiment [11] was “inactive” in each case.

Regarding `O=C1OC2(c3cc(Br)c(O)c(Br)c3Oc3c2cc(Br)c(O)c3Br)c2c(Cl)c(Cl)c(Cl)c(Cl)c21`, the Potency entry in experiment [1], in experiment [14], in experiment [3], in experiment [4], in experiment [13] and in [6] was “inactive” each time. Besides, the Potency entry in experiment [9] is “inactive”. Also, the molecule was classed as inactive in experiment [2] and in experiment [7]. Besides, in experiment [10], the Potency was 4.33 µM (active).

For `Cc1c(OCC(F)(F)F)ccnc1CS(=O)c1nc2ccccc2[nH]1` (centres undefined), the Potency entry in experiment [1], in [14], in experiment [3], in experiment [15], in experiment [4] and in experiment [5] was “inactive” throughout. The Potency entry in experiment [6], in experiment [9], in experiment [10], in experiment [11], in experiment [16] and in experiment [17] was “inactive” throughout. In addition, the Potency entry in experiment [19] and in experiment [20] was “inactive” in each case. The molecule was classed as inactive in [2], in experiment [7] and in [18]. In experiment [12], the Potency was 34.4 µM (active) and 26.6 µM (active).

Consider `c1cc(N(CC2CO2)CC2CO2)ccc1OCC1CO1` (centres undefined), for which the Potency result in [1], in experiment [14], in experiment [3], in experiment [15], in experiment [4] and in experiment [6] was “inactive” throughout. Moreover, the Potency result in experiment [9], in experiment [10] and in [11] was “inactive” throughout. For the same molecule, the molecule was classed as inactive in experiment [2] and in [7]. In addition, the Potency in experiment [5] was 54.5 µM (active) and 61.1 µM (active).

Source of the values: PubChem BioAssay (Tox21).
